These compounds were tested on HepG2 (assay: GSK_TCMDC: Percent inhibition of human HepG2 cell line. Test compounds present at 10uM.).
Assay type: functional
In the case of `Cl.O=S(=O)(c1ccc(OCc2ccc(Cl)cc2)cc1)c1cc2c(c(-c3ccc(F)cc3)c1)CCN(CC1CC1)CC2`, the Inhibition was 0%. Compound `CC(C)[C@H](NC(=O)c1ccc(O)c(-c2ccc(Cl)c(Cl)c2)c1)C(=O)NCCN1CCCC1` has an Inhibition of 4%. With `O=C(NC1CCN(CC2(c3ccccc3)CCCC2)CC1)c1n[nH]cc1Cl` the Inhibition was 0%. In the case of `Oc1ccc(Cl)cc1-c1cc(C(F)(F)F)nc(-c2ccccc2)n1`, the Inhibition was 20%. `NC1CCCN(Cc2cccc(-c3ccc(-c4nc5cc(F)ccc5[nH]4)cc3)c2)C1.O=C(O)C(F)(F)F` (centres undefined) showed an Inhibition of 40%. In the case of `COC(=O)C(Cc1ccccc1)NC(=O)NC1CCN(c2ccnc(Nc3ccc(F)cc3)n2)C1` (centres undefined), the Inhibition was 0%. `CN1CCN(CC(O)CNC(=O)Nc2ccc(Br)cc2)CC1.O=C(O)C(F)(F)F` (centres undefined) was tested, and the Inhibition was 5%. In the case of `COCCn1c(Sc2ccc(C#N)c([N+](=O)[O-])c2)nnc1-c1ccc(N(C)C)cc1`, the Inhibition was 2%. `Cc1cc(N2CCCN(C)CC2)nc(Nc2ccc(Br)cc2)n1` showed an Inhibition of 8%. `CN1CCN(c2ccnc3ccc(NC(=O)Nc4ccc(-c5ccncc5)c5ccccc45)cc23)CC1` showed an Inhibition of 76%. `CS(=O)(=O)NCCCNCc1cccc(-c2ccc(-c3nc4cc(C(F)(F)F)ccc4[nH]3)cc2)c1.O=C(O)C(F)(F)F` was tested, and the Inhibition was 17%. `N=C(N)NC(=O)Nc1cc(Cl)c(Br)c(Cl)c1` was tested, and the Inhibition was 6%. `CN(C)CCOc1ccc2nc(-c3cccc(OCc4ccccc4)c3)[nH]c2c1C#N` gave an Inhibition of 48%. Work on `COc1ccc(S(=O)(=O)Nc2ccc(C(=O)NCc3ccc(C(F)(F)F)cc3)cc2)cc1N1CCN(CC2CC2)CC1.O=C(O)C(F)(F)F` yielded an Inhibition of 34%.
